These results are taken from PubChem BioAssay (NCATS).

Results filed as inconclusive are left out. The source made the active and inactive calls. The call rests on the fitted dose curve; in most records, active means well fitted inhibition curve with a large enough effect in the signal ratio, with a control signal flat (not every such curve was filed as active); inconclusive means small, poorly fitted or top-dose-only effect, or effect the other way, or a change in a side signal; inactive means flat fitted curve, though single readings scatter; the % refers to the signal ratio. Peptide text beside a SMILES is read from it.
On the % scale 0 is the no-effect control and ±100 the full control effect.

The target of this experiment is Glucocorticoid receptor (Homo sapiens) (UniProt P04150). As to the kind of experiment: qHTS assay for small molecule antagonists of glucocorticoid receptor signaling (AID 588533). The settings on record: HeLa MMTV-bla, GRE beta-lactamase ratio, antagonist mode, 18 h; series mostly up to 76.8 µM; activity change, negative = inhibition: at the top concentration. The source says: NIH Chemical Genomics Center [NCGC] U.S. Environmental Protection Agency [EPA] National Institutes of Environmental Health Sciences [NIEHS] National Toxicology Program [NTP] NCGC Assay Overview The Glucocorticoid receptor (GR), a nuclear receptor subfamily member and its natural ligands includes […] etc. The GR is a validated drug target for inflammation. GR ligands such as dexamethasone are clinically available as anti-inflammatory drugs. Glucocorticoids implicate a role in carbohydrate, protein and lipid metabolisms and programmed cell death. They are also a component of many chemotherapy regimens for the treatment of leukemias, lymphomas, and myelomas because of their role in the induction of apoptosis.
Glucocorticoid receptor (Homo sapiens), sequence (P04150 whole entry, looked up): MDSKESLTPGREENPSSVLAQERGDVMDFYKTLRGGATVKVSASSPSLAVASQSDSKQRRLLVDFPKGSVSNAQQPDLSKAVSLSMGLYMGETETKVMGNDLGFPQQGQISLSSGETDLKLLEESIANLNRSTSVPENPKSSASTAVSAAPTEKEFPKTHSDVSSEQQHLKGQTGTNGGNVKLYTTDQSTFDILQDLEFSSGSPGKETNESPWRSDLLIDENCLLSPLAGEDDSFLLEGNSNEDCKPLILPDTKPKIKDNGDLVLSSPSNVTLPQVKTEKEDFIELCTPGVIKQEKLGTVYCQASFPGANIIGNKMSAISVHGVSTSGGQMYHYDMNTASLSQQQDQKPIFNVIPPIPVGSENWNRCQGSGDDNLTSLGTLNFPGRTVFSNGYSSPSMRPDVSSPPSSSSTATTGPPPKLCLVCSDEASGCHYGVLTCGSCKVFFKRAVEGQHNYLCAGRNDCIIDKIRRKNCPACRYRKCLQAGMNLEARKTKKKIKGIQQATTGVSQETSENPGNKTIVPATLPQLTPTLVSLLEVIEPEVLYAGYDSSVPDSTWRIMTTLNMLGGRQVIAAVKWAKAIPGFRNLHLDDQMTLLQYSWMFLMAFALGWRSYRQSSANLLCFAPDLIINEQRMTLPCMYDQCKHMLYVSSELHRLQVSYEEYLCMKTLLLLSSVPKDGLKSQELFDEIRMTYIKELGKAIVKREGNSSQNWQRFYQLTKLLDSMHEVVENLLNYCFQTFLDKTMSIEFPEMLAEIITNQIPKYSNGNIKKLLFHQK
NCGC Assay Protocol Summary Using a beta-lactamase reporter-gene under control of glucocorticoid response element (GRE), a cell-based assay [CellSensor MMTV-bla HeLa cell line assay developed by Invitrogen] was used to measure GR ligands signaling. CellSensor MMTV-bla HeLa cells were used with assay medium containing 1% charcoal/dextran treated FBS, 0.1 mM NEAA, 1 mM sodium pyruvate and 25mM HEPES. The assay was performed in clear bottom black Greiner 1536-well plates. Library compounds were measured for their ability to inhibit the reporter gene activity. Compounds were screened in a titration series in 1536-well format. […] Data was normalized relative to Dexamethasone control (2 nM, 100%), and DMSO only wells (basal, 0%). Concentration-response titration points for each compound were fitted to the Hill equation yielding concentrations of half-maximal inhibition (IC50) and maximal response (efficacy) values. qHTS protocol for GR beta-lactamase assay in antagonist mode [Step] [Parameter] [Value] [Description] 1. Reagent; 5 uL; 1500 cells/well 2. Incubation; 37 C for 3-5 hrs 3. Compounds; 23 nL; 0.59 nM to 92 uM 4. […] Agonist (Stimulator); 1uL; Dexamethasone at 2 nM (final) concentration 6. Incubation; 37 C for 18 hrs 7. Detection reagent; 1 uL of CCF4-dye 8. Incubation; RT for 2 hrs 9. Detection; Fluorescence; Envision plate reader
Background: qHTS replaces the single test concentration by a dilution series.
As for `COc1c2occc2cc2ccc(=O)oc12`, the outcome was inactive. As for `Nc1nc(Cl)nc2c1ncn2[C@H]1C[C@H](O)[C@@H](CO)O1`, the “activity change, negative = inhibition” value was -12.3% (inactive). Same read-out and setting: next, `O=c1c(O)c(-c2ccc(O)cc2O)oc2cc(O)cc(O)c12`: -31% (inactive); `CCN(CC)C(=S)SSC(=S)N(CC)CC`: -31.9% (inactive). In the case of `CCc1nc(N)nc(N)c1-c1ccc(Cl)cc1`, the outcome was inactive. For `CN(C)c1ccc2nc3ccc(=[N+](C)C)cc-3sc2c1`, the “activity change, negative = inhibition” value is 21% (inactive). In the case of `Nc1ccc(S(N)(=O)=O)cc1`, the “activity change, negative = inhibition” value is 6.97% (inactive). Take `c1ccc2[nH]c(-c3cscn3)nc2c1`: the “activity change, negative = inhibition” value is -10.8% (inactive). As to `CC(=O)N1CCN(c2ccc(OC[C@H]3CO[C@](Cn4ccnc4)(c4ccc(Cl)cc4Cl)O3)cc2)CC1`, the “activity change, negative = inhibition” value is -5.16% (inactive). As to `COC(=O)[C@H](Cc1ccccc1)NC(=O)[C@@H](N)CC(=O)O` (H-Asp-Phe-OMe), the result was inactive.

Turning to `COc1cc(OC)c(C(=O)CCCN2CCCC2)c(OC)c1`, the “activity change, negative = inhibition” value was 21.7% (inactive).
